Where “and” joins values, the source holds several entries; their conditions need not be identical. Equal entries are not always repeated. Results filed as inconclusive are left out. The source holds several records for some structures; these can differ, active in one and inactive in another. Calls of active or inactive are those of the source. The call rests on the fitted dose curve; in most records, active means well fitted curve in the direction sought with a large enough effect; inconclusive means small, poorly fitted or top-dose-only effect, or another doubt; inactive means no such curve, though single readings can be large; an effect the other way counts as inactive or inconclusive.
What was measured:
[1] = qHTS assay for measurement of the activity of small molecule inhibitors on Zika virus induced Caspase-3 activity in human iPSC derived neural progenitor cells (hNPCs) (AID 1224857); further: nearly all actives have a fitted effect of over 65% in size
Procedure, shortened: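 Cells were plated at 350 per well and grown 16 to 20 hours. Compound pretreatment lasted one hour, after which ZIKV (2 FFU/cell) was added for 6 hours. Percent inhibition was normalized between uninfected and infected controls.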

[2] = qHTS assay for measurement of the activity of small molecule inhibitors on Zika virus induced Caspase-3 activity in human astrocytoma cells (AID 1224859)
Procedure, shortened: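 Percent inhibition of virus-induced caspase-3/7 signal is calculated against uninfected and ZIKV-infected control cells. Cells are SNB-19, infected at 2 FFU/cell for 6 h after 1 h compound exposure.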

[3] = qHTS Screen of the MIPE 4.0 Collection Against Ewings Sarcoma (RDES) (AID 1259252); further: nearly all actives have a fitted effect of over 35% in size; further: potency means the concentration at half of the fitted maximal effect
Procedure, shortened: (§1)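 Here, cells in 5% FBS RPMI were exposed for two days (48 h) to compound dilutions added four hours after plating. ATP-based CellTiter-Glo luminescence measured viability, normalized to vehicle and no-cell blanks.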

[4] = qHTS Screen of the MIPE 4.0 Collection Against Ewings Sarcoma (TC71) (AID 1259253); further: nearly all actives have a fitted effect of over 40% in size; further: potency means the concentration at half of the fitted maximal effect
Procedure, shortened: as §1

[5] = qHTS Screen of the MIPE 4.0 Collection Against Ewings Sarcoma (EW8) (AID 1259255); further: nearly all actives have a fitted effect of over 35% in size; further: potency means the concentration at half of the fitted maximal effect
Procedure, shortened: as §1

[6] = qHTS Screen of the MIPE 4.0 Collection Against Ewings Sarcoma (TC32) (AID 1259256); further: nearly all actives have a fitted effect of over 45% in size; further: potency means the concentration at half of the fitted maximal effect
Procedure, shortened: as §1

[7] = Identifying Small Molecule Inhibitors of Pancreatic Cancer Stem Cells (Panc1, Spheroid) (AID 1259359);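 further: potency means the concentration at half of the fitted maximal effect; compound exposure lasted 48 h before reading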
Procedure, shortened: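 Cytotoxicity read by CellTiter-Glo luminescence after 48 h compound exposure at 37C; percent activity scaled between DMSO-treated cells and cell-free wells. Spheroid formats used cells pre-formed 14 days in stem cell media on hydrogel.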

[8] = P-glycoprotein substrates identified in KB-3-1 adenocarcinoma cell line, qHTS therapeutic library screen (AID 1346986); further: nearly all actives have a fitted effect of over 60% in size;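 further: potency means the concentration at half of the fitted maximal effect; potency is for cytotoxicity meaning loss of cell viability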
Procedure, shortened: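 Resistance attributable to P-gp was assessed by comparing AC50 in KB-8-5-11 with parental KB-3-1 and by tariquidar reversal. Cells were exposed 72 h and viability read by CellTiter-Glo.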

[9] = P-glycoprotein substrates identified in KB-8-5-11 adenocarcinoma cell line, qHTS therapeutic library screen (AID 1346987); further: nearly all actives have a fitted effect of over 65% in size; further: potency means the concentration at half of the fitted maximal effect
Procedure, shortened: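 Steps: plate 500 KB-8-5-11 cells/well in DMEM + 10% FCS (colchicine removed); pin compounds in dose-response; incubate 72 h, 37 degree C, 5% CO2; add CellTiter-Glo, 5 min; read luminescence.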

[10] = NS1 protein of Zika virus - qHTS assay to identify small molecule inhibitors in human HEK 293 cells (AID 1347053); further: nearly all actives have a fitted effect of over 55% in size; further: potency means the concentration at half of the fitted maximal effect
Procedure, shortened: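 HEK 293; 20 h pre-culture, 37 C/5% CO2; cpd 1 h pre-infection; ZIKV MR766, MOI = 0.5, 24 h, 37 C; TR-FRET NS1 readout (two anti-NS1 Abs); norm. to no-virus vs infected.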

[11] = Identifying Small Molecule Inhibitors of Pancreatic Cancer Stem Cells (SN12C, Spheroid) (AID 1259360); details: Potency: SN12C spheroid viability; further: potency means the concentration at half of the fitted maximal effect
Procedure, shortened: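 Monolayer and spheroid cultures are compared. Spheroids form over 14 days in stem cell medium on hydrogel-coated low-attachment plates, then are exposed to compound for 48 h before CellTiter-Glo luminescence.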

[12] = Identifying Small Molecule Inhibitors of Pancreatic Cancer Stem Cells (A278, Adherent) (AID 1259361); further: nearly all actives have a fitted effect of over 35% in size
Procedure, shortened: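 Luminescent ATP readout (CellTiter-Glo) quantifies surviving cells after a 48 h drug incubation. Normalization uses DMSO wells as no inhibition and media-only wells as full inhibition; bortezomib served as positive control.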

[13] = Identifying Small Molecule Inhibitors of Pancreatic Cancer Stem Cells (Panc1, Adherent) (AID 1259362); details: Potency: viability; further: potency means the concentration at half of the fitted maximal effect
Procedure, shortened: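 After a 4 h attachment period, compounds were pinned into wells and cultures held 48 h under standard incubator conditions. Viability was then measured as CellTiter-Glo luminescence following 10 min at room temperature.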

| SMILES | Potency [1] | Potency [2] | Potency [3] | Potency [4] | Potency [5] | Potency [6] | Potency [7] | Potency [8] | Potency [9] | Potency [10] | Potency [11] | IC50 (viability decrease) [12] | Potency [13] |
| --- | --- | --- | --- | --- | --- | --- | --- | --- | --- | --- | --- | --- | --- |
| CC1(O)CC(c2nc(-c3ccc4ccc(-c5ccccc5)nc4c3)c3c(N)nccn23)C1 (configuration not stated) | inactive | inactive | 20.9 µM (active) | 5.9 µM (active) | 13.2 µM (active) | 0.0743 µM (active) | 148 nM (active) | 6.51 µM (active) | 14.8 µM (active) and 9.2 µM (active) |  |  |  |  |
| O=C(O)CCCc1c[nH]c2ccccc12 | inactive | inactive | inactive | inactive | inactive | inactive |  | inactive | inactive | inactive |  |  |  |
| Clc1ccc2ncc(-c3cccc(NC4CNC4)n3)n2c1 | inactive | inactive | 18.7 µM (active) | 20.9 µM (active) | 3.32 µM (active) | 18.7 µM (active) |  | inactive | inactive | inactive | inactive |  |  |
| CS(=O)(=O)c1ccc(-c2cnc(N)c(C(=O)Nc3ccccc3)n2)cc1 | inactive | inactive | inactive | 10.5 µM (active) | 13.2 µM (active) | 4.18 µM (active) |  | inactive | inactive | inactive |  |  |  |
| C=CCn1c(=O)c2cnc(Nc3ccc(N4CCN(C)CC4)cc3)nc2n1-c1cccc(C(C)(C)O)n1 | inactive | inactive | 0.264 µM (active) | 0.332 µM (active) | 0.0833 µM (active) | 0.372 µM (active) | 418 nM (active) |  | 3.72 µM (active) and 5.8 µM (active) | 0.418 µM (active) | 1.66 µM (active) | 0.59 µM (active) |  |
| Cc1nc(N)ncc1-c1nc(N2CCOCC2)c2sc(C(C)(C)O)cc2n1 | inactive | inactive | 1.66 µM (active) | 5.9 µM (active) | 6.62 µM (active) | 2.35 µM (active) |  | 1.03 µM (active) | 1.48 µM (active) and 1.64 µM (active) |  |  |  |  |
| CNC(=O)c1ccc(N2C(=S)N(c3cnc(C#N)c(C(F)(F)F)c3)C(=O)C23CCC3)cc1F | inactive | inactive | 1.18 µM (active) | 2.96 µM (active) | 8.33 µM (active) | 8.33 µM (active) |  | inactive | inactive | inactive |  |  |  |
| CCOc1ccccc1OCCNC(C)Cc1ccc(OC)c(S(N)(=O)=O)c1 (configuration not stated) | inactive | inactive | inactive | inactive | inactive | inactive |  | inactive | inactive | inactive |  |  |  |
| CC(C)(C)c1cc(C(C)(C)C)c(NC(=O)c2c[nH]c3ccccc3c2=O)cc1O | inactive | inactive | inactive | inactive | inactive | inactive |  |  | inactive | inactive |  |  | 23.5 µM (active) |
| COC(=O)Nc1ccc(-c2nc(N3CCOCC3)c3cnn(C4CCN(Cc5cccnc5)CC4)c3n2)cc1 | inactive | inactive | 0.166 µM (active) | 0.059 µM (active) | 0.0833 µM (active) | 0.0469 µM (active) |  | 1.03 µM (active) | 148 nM (active) and 920 nM (active) | 16.6 µM (active) |  |  |  |
| CCNC(=O)Nc1ccc2ncc(Nc3ccc(C)cc3)nc2n1 | inactive | inactive | 0.332 µM (active) | 2.96 µM (active) | 2.96 µM (active) | 1.32 µM (active) |  | inactive | inactive | inactive |  |  |  |
| O=C(NC1CCNCC1)c1[nH]ncc1NC(=O)c1c(Cl)cccc1Cl | inactive | inactive | 0.187 µM (active) | 0.264 µM (active) | 0.418 µM (active) | 0.209 µM (active) | 1.32 µM (active) and 1.05 µM (active) | 0.58 µM (active) | inactive | 3.72 µM (active) | 1.05 µM (active) |  |  |
| Cc1ccc(C(=O)Nc2cccc(C(F)(F)F)c2)cc1-c1ccc2nc(NCCN3CCOCC3)ncc2c1 | inactive | inactive | 14.8 µM (active) | 14.8 µM (active) | 14.8 µM (active) | 11.8 µM (active) |  | 8.2 µM (active) | 16.6 µM (active) and 11.6 µM (active) |  |  | 2.64 µM (active) |  |
| CC(C)Nc1cc(C(F)(F)F)cc2nc(NC(=O)c3cccnc3)nn12 | inactive | inactive | 11.8 µM (active) | 13.2 µM (active) | inactive | inactive |  | inactive | inactive | inactive |  |  |  |
| CNc1nccc(-c2cccnc2Oc2cc(C(=O)Nc3cccc(C(F)(F)F)c3)ccc2C)n1 | inactive | inactive | 4.18 µM (active) | 16.6 µM (active) | 18.7 µM (active) | 16.6 µM (active) |  | inactive | inactive and 16.4 µM (active) |  | 18.7 µM (active) |  |  |
| CC(=O)Nc1nc(C)c(-c2ccc(Cl)c(S(=O)(=O)NCCO)c2)s1 | inactive | inactive | 5.9 µM (active) | 14.8 µM (active) | 16.6 µM (active) | 10.5 µM (active) |  | 9.2 µM (active) |  | inactive |  |  |  |
| CN1CCN(c2ccc3nc(-c4c(N)c5c(F)cccc5[nH]c4=O)[nH]c3c2)CC1 | inactive | inactive | 14.8 µM (active) | 11.8 µM (active) | 5.9 µM (active) | 14.8 µM (active) |  | 5.17 µM (active) | 2.64 µM (active) and 8.2 µM (active) |  | 6.62 µM (active) | 3.32 µM (active) |  |

Source: PubChem BioAssay (NCATS)
